From the OligoGym collection

Target: GPX2
Experiment: pooled miR-30 sensor sort-seq; sequence = guide strand
Settings: shRNA
Further: reference of the scale not given here.

Sequence | sensor-assay potency score (higher = more potent)
TTGAAATCTACCTTCTCCCCAT | 0.588
TATGAGGAACTTCTCAAAGTTC | -1.27
TTTTGGACAAGGGTGAAGGTGG | -0.672
TTGGACAAGGGTGAAGGTGGGC | 0.00355
TTGAGCTGGGTGAAGTCCCGGG | -0.183

Target: GRAMD1B
Experiment: as above
Settings: shRNA

Sequence | sensor-assay potency score (higher = more potent)
TACATGGTCTGTGTCTCCCTGA | 0.155
TTGTGTAGAAGTAGTCATGGTA | 0.548
TTGGTCTCTATGCTGCTCTTGG | -0.389
TTCTTGGAGCCTTAGACCCTGC | -0.896
TAACACATTATACCAACTCTGG | -0.853
TTTTCTTCACTTTCCGACGTGT | 0.0883
TTGTAGAAGAGCATCATGTTAA | -0.883
TTTTTGGAGCTCAGTATCGTGG | -1.12
TTGTCATTGAAGTCCAGTGAAG | -1.36
TATCGTGGTACTTTTGTTGGGA | 0.623
TTGTCTGTGCATCTCAGCCAAA | -1.36
AACATCATCATATATGTCCTAT | -0.649

Target: GRAMD1C
Experiment: as above
Settings: shRNA

Sequence | sensor-assay potency score (higher = more potent)
TTGATAGTCAGTACACTTGTAC | 0.115
TAACAAATCTGATTCAAGCTGT | 0.354
ATAATCATCATCAACATGCAGA | 0.0723
TACATCTTCCTGTAAGTCGGTG | -0.625
TTTTGATGAATTTCCATCGAAT | -0.801
TAGTCCTCCAAAGAACTCCAGG | -0.901
TTATTTAGTAGATCAAACGTTT | -0.243
TATTCTTCTGAATAGTTTCTGC | -0.573
TTCATTTTTATTCAAGTCCAGT | -0.865
TAACTCTTGAAAAAATATCTGA | -0.51
TATAAAGCAACTTACTTCGATA | -0.838
TTGCTATAGAAACATAGCCAGT | -1.61

Target: GRHL3
Experiment: as above
Settings: shRNA

Sequence | sensor-assay potency score (higher = more potent)
TAGGTCGTCTCATTGCCCCTGA | 0.415
TTTTCTAGGTACGTCTTCCAGG | -0.466
TTGATCTGGCAGACAGCACGGT | -0.0201
TAGTGTAAGAGAATTTCTGCAA | 0.49
TTTAGCAGCCGCACAGACCTGA | -0.237
TTTTGTGAGGAAAAGTCTGTGC | -0.211
TATTCTTCTTGAGCAAATCTGG | -0.748
TTCTTCTTGAGCAAATCTGGGT | -0.605
TTGACTAAGATTCCTCGCTTGC | -0.416
TTGCATTTCTTGTAGACTTTGT | -0.218
TTTGTGGCAGCTGTCAACGGGT | -0.745
